{"source": "PubChem BioAssay AID720565", "about": "(National Center for Advancing Translational Sciences (NCATS), 2013)", "note": "Results filed as inconclusive are left out. Values without a mark were called inactive. Calls of active or inactive are those of the source. Calls follow the shape of the dose curve; as a rule, active = well fitted activation curve with a large enough effect; inconclusive = small, poorly fitted or top-dose-only effect; inactive = no such curve, though single readings can be large or run the other way. Potency is read from the fitted curve at half-maximal effect."}
{"assay": "qHTS for small molecules that induce genotoxicity in ELG1 expressing cells: Confirmatory Assay for Cherry-picked Compounds; also: nearly all actives have a fitted effect of over 35% in size; as to activation: % of control where 0% means no effect", "settings": "ELG1-luciferase reporter cells, luminescence, 16 h; series mostly up to 46.1 µM; activation: at the top concentration", "in_short": "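Activation readout: ONE-Glo luciferase signal from ELG1 reporter cells, 2,000 per well, after 16 hr compound incubation at 37 C. Increased ELG1-driven luminescence reflects genetic stress.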", "units": {"activation": "%"}}
{"compound": "Cc1ccc(OCC(=O)Nc2ccc(-c3nc4ncccc4o3)cc2)cc1", "Potency": "28.1 µM (active)"}
{"compound": "N#Cc1cc2cc3c(cc2nc1SCC(=O)N1CCOCC1)OCO3", "Potency": "4.45 µM (active)"}
{"compound": "COc1ccccc1/C=C/c1nc2ccccc2s1", "Potency": "3.97 µM (active)"}
{"compound": "O=S(=O)(c1c(F)cccc1F)N1CCN(S(=O)(=O)c2c(F)cccc2F)CC1", "Potency": "15.8 µM (active)"}
{"compound": "CCC1CCCCN1CCCNC(=O)c1ccc2nc(N3CCC(C)CC3)sc2c1", "note": "(stereo not given)", "Potency": "0.0706 µM (active)"}
{"compound": "Cc1ccc(C)c(N2CCN(C(=O)CCc3nc(-c4cccc(Cl)c4)no3)CC2)c1", "Potency": "12.5 µM (active)"}
{"compound": "O=C(N[C@H]1/C=C\\[C@@H](O)CCCC1)OCc1ccccc1", "Potency": "9.96 µM (active)"}
{"compound": "COc1cc(C)c2c(=O)cc(-c3ccccc3)oc2c1", "Potency": "6.28 µM (active)"}
{"compound": "CC(=O)Oc1ccc(-c2nc(-c3ccccc3)no2)cc1", "Potency": "2.81 µM (active)"}
{"compound": "Cc1cc(C)c(C#N)c(SCC(=O)Nc2cc(C)on2)n1", "Potency": "4.99 µM (active)"}
{"compound": "Clc1ccc(-c2cnnc(-c3ccccn3)n2)cc1", "Potency": "14.1 µM (active)"}
{"compound": "CC(=O)c1c(C)[nH]c(C(=O)Nc2cccc(S(=O)(=O)N3CCCC3)c2)c1C", "Potency": "15.8 µM (active)"}
{"compound": "COc1cc(OC)cc(-c2cc3cc4c(cc3cn2)OCO4)c1", "Potency": "5.6 µM (active)"}
{"compound": "O=C(CSc1nnc(-c2ccc(O)cc2)o1)Nc1ccccc1", "Potency": "5 µM (active)"}
{"compound": "Nc1ccccc1NC(=O)c1ccc(CNC(=O)OCc2cccnc2)cc1", "Potency": "2.81 µM (active)"}
{"compound": "Cc1cc(C)cc(NC(=O)CCc2nc3sc4c(c3c(=O)[nH]2)CCCC4)c1", "activation": 15.7}
{"compound": "O=C(Nc1ccccn1)c1sc2ccc([N+](=O)[O-])cc2c1Cl", "Potency": "4.99 µM (active)"}
{"compound": "C(=C\\c1ccc2ccccc2n1)/c1ccc2ccccc2n1", "Potency": "0.792 µM (active)"}
{"compound": "CC(=NNC(=O)c1cccs1)c1ccc2c(c1)OCCO2", "Potency": "14.1 µM (active)"}
{"compound": "CC(=O)OCC1=C[C@H]2[C@@H]3C(C)(C)[C@]3(OC(C)=O)C[C@@H](C)[C@]2(O)[C@@H]2C=C(C)C(=O)[C@@]2(O)C1", "Potency": "2.23 µM (active)"}
